Laboratory results as given in PubChem BioAssay AID504651 (National Center for Advancing Translational Sciences (NCATS), 2011).
Out of some 360,000 compounds screened, about 130 (0.036%) were called active. The entries come from a sample that favours actives as a whole. Values without a mark were called inactive. Cut-off read from the data, not from the text of the source: active = potentiation above about 30%; inactive = the rest.

Target: D(1A) dopamine receptor (Homo sapiens) (UniProt P21728)
Sequence (P21728 whole entry, looked up): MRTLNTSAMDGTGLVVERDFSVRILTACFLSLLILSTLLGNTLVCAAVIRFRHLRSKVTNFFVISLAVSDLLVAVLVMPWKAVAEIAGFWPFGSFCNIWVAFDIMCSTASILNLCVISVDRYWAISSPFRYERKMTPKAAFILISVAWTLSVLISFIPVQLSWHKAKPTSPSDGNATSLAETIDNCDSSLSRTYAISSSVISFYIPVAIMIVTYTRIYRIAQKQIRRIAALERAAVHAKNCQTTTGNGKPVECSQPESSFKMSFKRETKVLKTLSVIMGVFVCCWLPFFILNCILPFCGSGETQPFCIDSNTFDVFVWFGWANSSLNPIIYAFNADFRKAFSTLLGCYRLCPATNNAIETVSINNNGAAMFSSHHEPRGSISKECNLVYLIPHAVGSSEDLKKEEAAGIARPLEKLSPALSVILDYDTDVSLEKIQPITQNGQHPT
Assay: Potentiators of Human D1 Dopamine Receptor: qHTS; note: 0% is about no effect
Settings: HEK293 TREx D1 cells, calcium flux, dopamine EC20 potentiation; at 10 µM; stronger effect = higher value
From the text: Dopamine receptors (DARs) are involved in the etiology and/or therapy of a number of neuropsychiatric and endocrine disorders. For instance, all receptor-based antiparkinsonian drugs work via stimulating the D1 DAR subtype whereas all FDA-approved antipsychotic agents are antagonists of this receptor. […] There are three different types of allosteric modulators that we are seeking, two of which will stimulate or augment receptor signaling, allosteric agonists and potentiators, while the third, allosteric antagonists, will attenuate receptor signaling. The present primary screening assay measures compound potentiation of an EC20 dopamine response by tracking calcium flux in a […], inducible Hek293 Trex D1 cell line.
NIH Chemical Genomics Center [NCGC]
NIH Molecular Libraries Probe Centers Network [MLPCN]
Assay Submitter (PI): David Sibley
Freshly passaged cells are plated in 1536 well black, clear bottom plates at a density of 4000 cells/well in 3 ul of complete media containing 1x tetracycline inducer. After an overnight incubation at 30 C in 5% CO2, cells are loaded with 2 ul of the no wash Calcium Assay Kit (ABD Bioquest) and incubated at room temperature for 30 to 90 minutes. A 10 cycle (1 second/cycle) baseline measurement is taken and then the FDSS online 1536 pintool delivers 23 nl of compound library (as well as dopamine controls) to the plate. The plate is measured for kinetically at 1 cycle/sec for 180 seconds and is considered to be the agonist portion of the assay (eg, compounds which activate a positive calcium response during this portion are flagged as potential agonists). Following the 180 second read, 1 ul of an EC20 of dopamine is delivered by an onboard pipette head. Measurements are taken kinetically for an additional 180 seconds.

Compound	potentiation
Cc1onc(-c2ccc(F)cc2F)c1C(=O)Nc1cccc(C(F)(F)F)c1	0.65%
Oc1ccc(Cl)cc1C1C=C(c2ccc3c(c2)OCO3)NC(c2c(F)cccc2Cl)N1 (stereo not given)	-3.2%
CN1CCN(c2ccccc2NC(=O)COc2ccc(C3CCCCC3)cc2)CC1	37.7% (active)
CCN1CCN(CCCNC(=O)c2cnn(-c3ccc(C)cc3C)c2C2CCN(C(=O)OC(C)(C)C)CC2)CC1	-2.55%
NS(=O)(=O)c1ccc(-c2ccc(/C=C3\SC(=O)NC3=O)o2)cc1	0.85%
N#Cc1nc(Nc2cc(F)cc(Cl)c2)nc(NC2CCCC2)n1	-0.2%
CN1C(=O)/C(=C\c2ccc(-c3ccccc3)o2)SC1=S	39.7% (active)
Cc1ccccc1OCCC(=O)OCC(=O)NC(C)c1ccccc1 (stereo not given)	-0.3%
O=C(CCSCc1ccccc1F)N1CCN(c2ccc(Cl)cc2)CC1	-0.6%
CCCC(=O)Nc1cc(C(=O)NCc2ccc(OC)cc2)ccc1S(=O)(=O)c1ccc(Cl)cc1	-6.15%
COc1ccc(Cl)cc1NC(=O)Cn1c(=O)c2ccccc2n2nncc12	1.65%
Brc1ccc(C2CC(c3ccccc3)=Nc3ccccc3N2)cc1 (stereo not given)	-5.6%
Cc1ccc(Cl)cc1N1CCN(C(=O)CN2C(=O)COc3ccc(S(=O)(=O)N4CCOCC4)cc32)CC1	4.75%
CC(C)S(=O)(=O)c1oc(-c2ccc(F)cc2)nc1S(=O)(=O)c1ccc(F)cc1	3.35%
Cc1oc2ncnc(N3CCOCC3)c2c1C(=O)NCCc1ccccc1	2.6%
O=C(CCS(=O)(=O)c1ccccc1)N(Cc1cccnc1)c1nc2c(F)cccc2s1	-1.7%
Cc1c(C(=O)N2CCCC2)oc2c1-c1nn(CC(=O)NCc3ccc(OC(C)C)cc3)cc1CC2	-0.75%
Cc1ccc(C2CCN(C(=O)c3cnn(-c4ccccc4Cl)c3C3CCN(C(=O)OC(C)(C)C)CC3)C2)cc1 (stereo not given)	2%
Cc1cccc(NC(=O)C2CCCN2S(=O)(=O)c2cccc3nsnc23)c1C (stereo not given)	-2.95%
Cc1ccc(Cn2c(C)c3cnn(CC(=O)NCc4ccccc4)c(=O)c3c2C)cc1	-1.5%
COc1ccc(-n2ccn(CC(=O)Nc3ccc(C)c(C)c3)c(=O)c2=O)cc1OC	-0.8%
CCc1ccccc1NC(=O)c1ccc2nc(CCc3ccccc3)oc2c1	1%

Compound	potentiation
CCc1ccc(S(=O)(=O)c2nnn3c2nc(N2CCN(CC)CC2)c2sccc23)cc1	1.1%
O=C(CC1N=C2c3ccccc3N=C(SCc3ccc(F)cc3)N2C1=O)NCc1cccs1 (stereo not given)	-0.25%
O=C(CCCn1c(=O)c2cccn2c2cccnc21)NCc1ccc(F)cc1	-4.5%
COc1ccc(N2CCN(C(=O)[C@@H](NC(=O)c3cc(OC)cc(OC)c3)C(C)C)CC2)cc1	-4.25%
COc1ccc(-c2nc(Cn3c(=O)cc(C)c4c(C)nn(-c5ccccc5)c43)c(C)o2)c(OC)c1	-4.4%
Brc1ccc2c(c1)NC(c1cccnc1)=NC(c1ccccc1)=N2	35.8% (active)
CC(C)c1ccc(C2CC(=O)N3CN(C4CCCCC4)CSC3=C2C#N)cc1 (stereo not given)	9.05%
CCOc1ccc(N2CC(C)Cn3c2nc2c3c(=O)n(Cc3c(F)cccc3Cl)c(=O)n2C)cc1 (stereo not given)	1.1%
COc1ccc2c(Sc3ccc(C)cc3)c(C(=O)NC(C)c3ccccc3)[nH]c2c1 (stereo not given)	-3.25%
Cc1ccc(NC(=O)c2oc3ccc(S(=O)(=O)N4CCCCC4)cc3c2C)cc1Cl	3.15%
CCc1ccccc1NC(=O)CSc1nnc(-c2ccccc2)c(-c2ccccc2)n1	1%
CC(C)Cn1c(=O)c2ccccc2n2c(CCC(=O)N3CCN(c4cccc(Cl)c4)CC3)nnc12	-1.35%
COc1ccc(N2CCN(C(=O)c3c(C)oc4nc(C)nc(N5CCCC5)c34)CC2)cc1	-1.55%
COc1ccc(C2=NC(c3ccncc3)=Nc3ccc(Br)cc3N2)cc1	3.45%
O=C(CNC(=O)c1ccccc1)OC(C(=O)Nc1cc([N+](=O)[O-])ccc1F)c1ccccc1 (stereo not given)	5.6%
COc1ccccc1CNCc1ccc(C(=O)O)s1	-0.25%
COc1ccc(CCNS(=O)(=O)c2cc(-c3cc(C)no3)ccc2C)cc1OC	-4.9%
Cc1ccc(O)c(NC(=O)CCS(=O)(=O)c2nc(-c3ccc4c(c3)OCO4)cc(C(F)(F)F)n2)c1	-1.35%
Cn1nnnc1Sc1ncnc2scc(-c3ccccc3[N+](=O)[O-])c12	9.9%
CCOc1ccc(C2C(C#N)=C(N)N(N(C)C)C3=C2C(=O)CCC3)cc1 (stereo not given)	-0.15%
CC(C)NC(=O)NC(=O)CSc1nnc(-c2ccccc2F)n1N	35% (active)
O=C(Nc1nc2c(s1)CCCC2)c1ccccc1F	0.5%

Compound	potentiation
O=c1c(NCc2cccs2)nccn1-c1ccccc1	0.1%
Cc1ccc(-c2cc(N)n(Cc3cccc(Cl)c3)n2)cc1	-4.4%
COc1ccc(Cl)cc1NC(=O)CCn1c(=O)c2cccn2c2ccccc21	-4.3%
Cc1cc2c(s1)c1cnn(Cc3c(F)cccc3Cl)c(=O)c1n2C	-3.2%
CC(=O)Nc1cccc(NC(=O)CSc2cn(CC(=O)N3CCCC3)c3ccccc23)c1	-2.85%
O=C(CSc1nc2nccnc2c(=O)n1CCc1c[nH]c2ccccc12)Nc1ccccc1F	-3.65%
O=C(NCCc1ccccc1)c1ccc2c(c1)N(Cc1ccc(F)cc1)C(=O)c1ccccc1S2(=O)=O	2.25%
Cc1ccc(SCC(=O)Nc2ccc3oc(-c4ccccc4F)nc3c2)cc1	-1.1%
COc1ccc([N+](=O)[O-])cc1C1NN=C(c2cccc3ccccc23)S1 (stereo not given)	0.861%
O=S(=O)(c1ccc2c(c1)OCCO2)N1CCN(S(=O)(=O)c2cc(F)ccc2F)CC1	-0.7%
COc1ccccc1N1CCN(C(CNC(=O)C(=O)NCc2ccc(C)cc2)c2cccnc2)CC1 (stereo not given)	3.55%
O=C1C(F)N([S+](=O)([O-])c2ccc3c(c2)OCCO3)CCN1[S+](=O)([O-])c1c(F)cccc1F (stereo not given)	5.45%
COc1ccc(OCCCn2c(C3CC(=O)N(c4ccc(F)cc4)C3)nc3ccccc32)cc1 (stereo not given)	-2%
Cc1cc(C)c(NC(=O)CSc2nc3nccnc3c(=O)n2CCc2c[nH]c3ccccc23)c(C)c1	-2.8%
COc1ccccc1N1CCN(CCCNC(=O)c2cnn(-c3ccccc3Cl)c2C2CCN(C(=O)OC(C)(C)C)CC2)CC1	-8.55%
Cc1ccc(OCC(=O)Nc2ccccc2C(=O)NC2CC2)cc1	-0.15%
Cc1ccc(CCNC(=O)Cn2c(-c3cccs3)cc3cc(F)ccc32)cc1	-3.65%
Cn1nnnc1SCCCNCc1cccc(OCc2ccc(Cl)cc2)c1	0.9%
CCOc1ccc(-c2cc3nc(C4CCN(C(=O)OC(C)(C)C)CC4)c(C(=O)Nc4ccc(C(=O)OC)cc4)cn3n2)cc1	-0.6%
CCCN1CCN(CCCNC(=O)c2ccc3nc(Cc4ccccc4)oc3c2)CC1	-0.6%
O=C(c1ccc2c(c1)N(Cc1ccc(Cl)cc1)C(=O)c1ccccc1S2(=O)=O)N1CCCCC1	-1.9%
O=C(CS(=O)(=O)c1cccc2nsnc12)N1CCN(c2cccc(Cl)c2)CC1	0.15%

Compound	potentiation
COc1ccc(N2C(=O)CS(=O)(=O)C23C(=O)N(Cc2ccc(C)cc2)c2ccccc23)cc1Cl (stereo not given)	-6.6%
COc1cc(CN(CC2CCCO2)C(=O)c2ccccc2F)cc(OC)c1OC (stereo not given)	5%
O=C(NCc1nnc(C(=O)Nc2ccc(C(F)(F)F)cc2Cl)o1)c1ccccc1	-8.2%
COc1cc(OC)cc(C(=O)N[C@H](C(=O)OCC(=O)NC(C)c2ccccc2)C(C)C)c1 (stereo not given in full)	36.6% (active)
Cn1c(=O)n(Cc2c(F)cccc2Cl)c(=O)c2c1nc1n2CCN1c1ccc(F)cc1	-3.15%
CCCCS(=O)(=O)c1oc(-c2cccs2)nc1S(=O)(=O)c1ccccc1	-0.2%
CC(C)CCN(C(=O)Nc1ccc(Cl)c(Cl)c1)C(C)c1cccs1 (stereo not given)	-1.95%
Cc1ccc(S(=O)(=O)NC(N)=NCCC[C@@H](NC(=O)CNC(=O)c2ccccc2)C(=O)Nc2cc(C(F)(F)F)ccc2Cl)cc1	5.3%
CCc1cc2c(cc3c(=O)n(CC(=O)N4CCN(c5cc(Cl)ccc5C)CC4)ncn32)s1	-2.7%
COc1cccc(NC(=O)N(Cc2cn(C)c3ccccc23)C2CCCCCC2)c1	1.8%
CCCCN(CC)CCCNC(=O)Cn1ncc2c([nH]c3ccc(C)cc32)c1=O	1.4%
O=C(COc1ccccc1)NCc1ccc2c(c1)CCN2C(=O)c1ccc(F)cc1	-2.1%
Cc1ccsc1CN(C(=O)c1oc2ccc(Br)cc2c1C)C1CCS(=O)(=O)C1 (stereo not given)	0.7%
CC(=O)c1ccc(NC(=O)CSc2nnc(NC(=O)Nc3ccccc3)s2)cc1	4.75%
O=S(=O)(c1ccc2nc(NCc3ccccc3Cl)ccc2c1)N1CCCCC1	-5.55%
CCOc1ccccc1C(=O)NC1(C(F)(F)F)NC(=O)N(CCc2ccc(OC)c(OC)c2)C1=O (stereo not given)	-3.95%
Cc1ccc2ccc3c(c2n1)NS(=O)(=O)c1ccccc1-3	1.45%
O=S(=O)(c1ccc2c(c1)OCCCO2)N1CCN(S(=O)(=O)c2c(F)cccc2F)CC1	-3.35%
Cc1nc(SCC(=O)N2CCN(c3ccccc3)CC2)[nH]c(=O)c1C	5.55%
